# In the supplement of paper PMC8728848:
# The entries come from a sample that favours the strongest signals as a whole.
# What was measured:
# Experiment in all cases: glycan array binding signal (z-score within array); higher = stronger binding
# Conditions in all cases: glycan notation: IUPAC condensed, linker removed
# [1] = system: Fuc(a1-2)Gal(b1-4)GlcNAc(b1-2)Man(a1-3)[Fuc(a1-2)Gal(b1-4)GlcNAc(b1-2)Man(a1-6)]Man(b1-4)GlcNAc(b1-4)[Fuc(a1-6)]GlcNAc
# How it was run: (§1)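 From the Consortium for Functional Glycomics database, 3228 arrays were curated, keeping only those whose protein sequence was available. Binding is given as a within-array Z-score averaged across arrays sharing a protein sequence and across linkers. Negative Z-scores can be read as non-binding.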
# [2] = system: Fuc(a1-2)Gal(b1-4)GlcNAc(b1-3)Gal(b1-4)GlcNAc(b1-2)Man(a1-3)[Fuc(a1-2)Gal(b1-4)GlcNAc(b1-3)Gal(b1-4)GlcNAc(b1-2)Man(a1-6)]Man(b1-4)GlcNAc(b1-4)GlcNAc
# How it was run: as §1
# [3] = system: Fuc(a1-2)Gal(b1-4)GlcNAc(b1-3)[Fuc(a1-3)[Gal(b1-4)]GlcNAc(b1-6)]Gal(b1-4)Glc
# How it was run: as §1
# [4] = system: Fuc(a1-2)Gal(b1-4)[Fuc(a1-3)]GlcNAc
# How it was run: as §1
# Fuc(a1-2)Gal(b1-4)Glc6S = system: Fuc(a1-2)Gal(b1-4)Glc6S
# How it was run: as §1
# [5] = system: Fuc(a1-2)Gal(b1-4)GlcNAc(b1-3)GalNAc
# How it was run: as §1
# [6] = system: Fuc(a1-2)Gal(b1-4)[Fuc(a1-3)]GlcNAc(b1-2)Man(a1-3)[Fuc(a1-2)Gal(b1-4)[Fuc(a1-3)]GlcNAc(b1-2)Man(a1-6)]Man(b1-4)GlcNAc(b1-4)GlcNAc
# How it was run: as §1
# [7] = system: Fuc(a1-2)Gal(b1-4)[Fuc(a1-3)]GlcNAc(b1-3)GalNAc
# How it was run: as §1
# [8] = system: Fuc(a1-2)Gal(b1-4)GlcNAc(b1-2)[Fuc(a1-2)Gal(b1-4)GlcNAc(b1-4)]Man(a1-3)[Fuc(a1-2)Gal(b1-4)GlcNAc(b1-2)Man(a1-6)]Man(b1-4)GlcNAc(b1-4)GlcNAc
# How it was run: as §1
# [9] = system: Fuc(a1-2)Gal(b1-4)GlcNAc(b1-6)GalNAc
# How it was run: as §1
# [10] = system: Fuc(a1-2)Gal(b1-3)[Fuc(a1-4)]GlcNAc(b1-2)Man(a1-3)[Fuc(a1-2)Gal(b1-3)[Fuc(a1-4)]GlcNAc(b1-2)Man(a1-6)]Man(b1-4)GlcNAc(b1-4)GlcNAc
# How it was run: as §1
# [11] = system: Fuc(a1-2)Gal(b1-4)GlcNAc6S
# How it was run: as §1
# [12] = system: Fuc(a1-2)Gal(b1-4)GlcNAc(b1-3)Gal(b1-4)GlcNAc(b1-3)Gal(b1-4)GlcNAc
# How it was run: as §1
# [13] = system: Fuc(a1-2)Gal(b1-4)GlcNAc(b1-3)Gal(b1-4)GlcNAc
# How it was run: as §1
# Fuc(a1-2)Gal(b1-4)GlcNAc = system: Fuc(a1-2)Gal(b1-4)GlcNAc
# How it was run: as §1
# [14] = system: Fuc(a1-2)Gal(b1-4)[Fuc(a1-3)]GlcNAc(b1-3)Gal(b1-4)[Fuc(a1-3)]GlcNAc
# How it was run: as §1
# [15] = system: Fuc(a1-2)Gal(b1-3)[Fuc(a1-4)]GlcNAc(b1-2)Man(a1-3)[Fuc(a1-2)Gal(b1-3)[Fuc(a1-4)]GlcNAc(b1-2)Man(a1-6)]Man(b1-4)GlcNAc(b1-4)[Fuc(a1-6)]GlcNAc(b1-4)[Fuc(a1-6)]GlcNAc
# How it was run: as §1
# [16] = system: Fuc(a1-2)Gal(b1-4)GlcNAc(b1-3)[Fuc(a1-2)Gal(b1-4)GlcNAc(b1-6)]GalNAc
# How it was run: as §1
# [17] = system: Fuc(a1-2)Gal(b1-4)[Fuc(a1-3)]GlcNAc(b1-3)Gal(b1-4)[Fuc(a1-3)]GlcNAc(b1-3)Gal(b1-4)[Fuc(a1-3)]GlcNAc
# How it was run: as §1
# [18] = system: Fuc(a1-2)Gal(b1-3)[Fuc(a1-4)]GlcNAc
# How it was run: as §1
substance,measurement,setting,value
LcI (Legionella pneumophila),glycan array binding signal (z-score),[1],0.257
same,glycan array binding signal (z-score),[2],3.4
same,glycan array binding signal (z-score),[3],-0.92
same,glycan array binding signal (z-score),[4],-0.561
"SiiE (Salmonella typhimurium), A0A0H3NVH0",glycan array binding signal (z-score),Fuc(a1-2)Gal(b1-4)Glc6S,3.24
same,glycan array binding signal (z-score),[5],-0.206
same,glycan array binding signal (z-score),[6],2.43
same,glycan array binding signal (z-score),[7],1.53
"Wza (Escherichia coli), P0A930",glycan array binding signal (z-score),[8],0.441
same,glycan array binding signal (z-score),[9],0.01
"SpGH101 (Streptococcus pneumoniae), Q8DR60",glycan array binding signal (z-score),[10],0.018
same,glycan array binding signal (z-score),[11],-0.166
same,glycan array binding signal (z-score),[7],0.136
same,glycan array binding signal (z-score),[4],-0.183
"BambL (Burhholderia ambifaria), Q0B4G1",glycan array binding signal (z-score),[12],3.79
same,glycan array binding signal (z-score),[13],3.14
same,glycan array binding signal (z-score),[5],-0.033
same,glycan array binding signal (z-score),Fuc(a1-2)Gal(b1-4)GlcNAc,3.81
same,glycan array binding signal (z-score),[14],3.28
Epa22,glycan array binding signal (z-score),[15],0.488
same,glycan array binding signal (z-score),Fuc(a1-2)Gal(b1-4)GlcNAc,0.238
AgI/IIC123-GFP (Streptococcus mutans),glycan array binding signal (z-score),[1],-0.573
same,glycan array binding signal (z-score),[16],-0.365
same,glycan array binding signal (z-score),[3],0.17
same,glycan array binding signal (z-score),[17],-0.094
AgI/II Vhelical-GFP (Streptococcus mutans),glycan array binding signal (z-score),[18],-0.149
same,glycan array binding signal (z-score),[8],-0.246
"GspB (Streptococcus gordonii), Q939N5",glycan array binding signal (z-score),[12],0
Actinohivin (Actinomycete K97),glycan array binding signal (z-score),[15],0.06
